According to PubChem BioAssay (EPA / NIEHS):
Results filed as inconclusive are left out. Active and inactive are the calls of the source. Rule for the calls, unless noted: active = hit-call score of the fitted dose curve at least 0.9, where 1 is the maximum; inactive = score below 0.9.

Assays:
[1] = ATG_GAL4_TRANS: Attagene TRANS-FACTORIAL HepG2 Assay for GAL4 (Internal Marker) (AID 2282976; active = hit-call score of the fitted dose curve at least 0.9, where 1 is the maximum); conditions: HepG2 Attagene TRANS GAL4 internal marker reporter
Method in brief: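 RT-PCR/capillary electrophoresis readout of reporter mRNA. HepG2, transient MRTU transfection (GAL4-UAS reporters), 24 h compound exposure. Background-control endpoint, positive direction vs DMSO baseline.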

[2] = molecular target: Estrogen-related receptor gamma (Homo sapiens) (UniProt P62508); assay: ATG_ERRg_TRANS: Attagene TRANS-FACTORIAL HepG2 Assay for human Estrogen-Related Receptor gamma (ERRg) (AID 2282977; active = hit-call score of the fitted dose curve at least 0.9, where 1 is the maximum;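 note: hits increase reporter signal over DMSO so potencies reflect activators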); conditions: HepG2 Attagene TRANS reporter, ERRg transactivation
Method in brief: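 Transient HepG2 transfectants, 24 h compound exposure, GAL4-UAS reporter mRNA by RT-PCR/6-FAM labelling/capillary electrophoresis; positive direction vs DMSO.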

[3] = molecular target: Glucocorticoid receptor (Homo sapiens) (UniProt P04150); assay: ATG_GR_TRANS: Attagene TRANS-FACTORIAL HepG2 Assay for human Glucocorticoid Receptor (GR) (AID 2282978; active = hit-call score of the fitted dose curve at least 0.9, where 1 is the maximum;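 note: activators score as hits since higher reporter transcript over DMSO is fitted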); conditions: HepG2 Attagene TRANS GR reporter, mRNA transcription
Method in brief: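 Multiplexed TRANS reporter system, HepG2; 24 h exposure; RNA → oligo(dT) RT → reporter-specific PCR → 6-FAM primer extension → HpaI cut → CE fluorescence. Gain-of-signal vs DMSO.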

[4] = molecular target: Bile acid receptor (Homo sapiens) (UniProt Q96RI1); assay: ATG_FXR_TRANS: Attagene TRANS-FACTORIAL HepG2 Assay for Farnesoid X Receptor (FXR) (AID 2282979; active = hit-call score of the fitted dose curve at least 0.9, where 1 is the maximum;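 note: hits raise reporter mRNA above DMSO so AC50 marks FXR activation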); conditions: HepG2 Attagene TRANS FXR-GAL4 reporter transcription
Method in brief: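 Read-out: fluorescent reporter transcripts quantified by capillary electrophoresis after RT-PCR of total RNA. Source cells were HepG2 transiently carrying chimeric NR-GAL4 plus GAL4-UAS reporter units, dosed 24 h. Activity fitted upward relative to DMSO baseline.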

[5] = molecular target: Oxysterols receptor LXR-alpha (Homo sapiens) (UniProt Q13133); assay: ATG_LXRa_TRANS: Attagene TRANS-FACTORIAL HepG2 Assay for human Liver X Receptor alpha (LXRa) (AID 2282980; active = hit-call score of the fitted dose curve at least 0.9, where 1 is the maximum); conditions: HepG2 Attagene TRANS reporter, LXRa transactivation
Method in brief: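 Read-out: reporter transcript levels by RT-PCR plus capillary electrophoresis, fluorescence intensity. Transiently transfected HepG2, exogenous NR-GAL4 chimera, GAL4-UAS reporters; 24 h compound exposure. Activity = increase over DMSO negative control.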

[6] = ATG_M_06_TRANS: Attagene TRANS-FACTORIAL HepG2 Assay for M06 Transcription Factor (Internal Marker) (AID 2282983; active = hit-call score of the fitted dose curve at least 0.9, where 1 is the maximum); conditions: HepG2 Attagene TRANS M06 internal marker reporter
Method in brief: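 After a 24 h chemical treatment of transfected HepG2, RNA underwent DNase I treatment, reverse transcription and reporter-specific PCR; labelled, HpaI-digested products were sized by capillary electrophoresis. Signal increase relative to DMSO defined activity.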

[7] = ATG_M_32_TRANS: Attagene TRANS-FACTORIAL HepG2 Assay for M32 Transcription Factor (Internal Marker) (AID 2282984; active = hit-call score of the fitted dose curve at least 0.9, where 1 is the maximum;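 note: transcript level of a background control reporter unit measured by RT-PCR and capillary electrophoresis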); conditions: HepG2 Attagene TRANS M32 internal marker reporter
Method in brief: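 HepG2 cells transiently transfected with multiple GAL4-UAS reporter transcription units, dosed for 24 hours; reporter mRNA quantified by RT-PCR, 6-FAM primer extension, HpaI digestion and capillary electrophoresis. Gain-of-signal fitted versus DMSO baseline; internal background-control marker.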

[8] = molecular target: Transcriptional activator Myb (Homo sapiens) (UniProt P10242); assay: ATG_Myb_CIS: Attagene CIS-FACTORIAL HepG2 Assay for human Myeloblastosis (Myb) Proto-Oncogene Transcription Factor (AID 2282986); conditions: HepG2 Attagene CIS-FACTORIAL Myb reporter transcription; actives raise or lower the signal
Method in brief: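 Endogenous transcription factor activity at a Myb-responsive cis element is reported in human liver HepG2 cells after 24 h chemical treatment. Reporter mRNA is detected by RT-PCR and capillary electrophoresis fluorescence, with DMSO as baseline.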

[9] = molecular target: Nuclear respiratory factor 1 (Homo sapiens) (UniProt Q16656); assay: ATG_NRF1_CIS: Attagene CIS-FACTORIAL HepG2 Assay for human Nuclear Respiratory Factor 1 (NRF1) Orphan Gene (AID 2282987); conditions: HepG2 NRF1 cis-element reporter, Attagene multiplex; actives raise or lower the signal
Method in brief: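 Human hepatoma HepG2 cells carrying transfected promoter-regulated reporter units were incubated with test chemicals for 24 h. Reporter transcripts were measured by RT-PCR plus capillary electrophoresis, and endpoints derived by bidirectional fitting with DMSO as baseline.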

[10] = ATG_NFI_CIS: Attagene CIS-FACTORIAL HepG2 Assay for human Nuclear Factor I (NFI) (AID 2282989); conditions: HepG2 cis-regulatory reporter, NFI response element transcription; actives raise or lower the signal
Method in brief: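 Cells: human liver HepG2, transiently transfected with promoter-regulated reporter transcription units. Exposure 24 h. Detection: fluorescent RT-PCR products separated by capillary electrophoresis, normalised to DMSO negative control.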

[11] = molecular target: Myc proto-oncogene protein (Homo sapiens) (UniProt P01106); assay: ATG_Myc_CIS: Attagene CIS-FACTORIAL HepG2 Assay for human Myelocytomatosis (Myc) Proto-Oncogene Transcription Factor (AID 2282990); conditions: HepG2, Attagene cis-reporter transcription factor activity; actives raise or lower the signal
Method in brief: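 HepG2 cells transiently transfected with multiple cis-promoter-driven reporter transcription units, so endogenous TF activity is read. After 24 h compound exposure, reporter mRNA was quantified by RT-PCR, 6-FAM labelling, HpaI digestion and capillary electrophoresis; bidirectional fit versus DMSO.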

[12] = ATG_NF_kB_CIS: Attagene CIS-FACTORIAL HepG2 Assay for human Nuclear Factor Kappa B (NF-kB) (AID 2282991); conditions: HepG2 Attagene cis-factorial NF-kB reporter mRNA; actives raise or lower the signal
Method in brief: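 Multiplexed cis-reporter assay in transiently transfected HepG2. 24 h treatment; RNA isolated, RT-PCR, labelled fragments resolved by CE. DMSO baseline.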

[13] = ATG_NRF2_ARE_CIS: Attagene CIS-FACTORIAL HepG2 Assay for human Nuclear Factor Erythroid 2 Related Factor 2 (NFR2) response to Antioxidant Response Elements (ARE) (AID 2282992); conditions: HepG2 Attagene ARE/NRF2 reporter, transcription factor activity; actives raise or lower the signal;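 for AC50: reporter mRNA level measured by RT-PCR and capillary electrophoresis fluorescence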
Method in brief: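 Cis-factorial assay: transfected HepG2 reporter library, 24 h dosing, mRNA readout via RT-PCR/CE; DMSO-referenced bidirectional analysis.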

[14] = ATG_Oct_MLP_CIS: Attagene CIS-FACTORIAL HepG2 Assay for human Octamer-Binding Transcription Factor (Oct) (AID 2282993); conditions: HepG2 Attagene cis-factorial Oct reporter, mRNA; actives raise or lower the signal
Method in brief: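 HepG2, transient MRTU transfection, cis promoter elements; 24 h dosing; RT-PCR/CE fluorescence read-out of reporter mRNA; fit both directions vs DMSO.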

[15] = molecular target: Cellular tumor antigen p53 (Homo sapiens) (UniProt P04637); assay: ATG_p53_CIS: Attagene CIS-FACTORIAL HepG2 Assay for human p53 Transcription Factor (AID 2282994); conditions: HepG2 p53 cis-element reporter, Attagene mRNA; actives raise or lower the signal
Method in brief: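 Using HepG2 hepatoma cells carrying cis-acting multiplexed reporters, mRNA induction is detected after a 24 h exposure. Gain- and loss-of-signal responses are fitted relative to DMSO-treated cells.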

[16] = BSK_3C_TissueFactor: BioMAP Diversity Plus: 3C Assay for Tissue Factor Biomarker Activity (AID 2282997); conditions: BioMAP 3C HUVEC, tissue factor biomarker readout; actives raise or lower the signal
Method in brief: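 Human vascular primary cells (umbilical vein endothelium) received test chemical; Tissue Factor was determined by ELISA at 24 h, and both gain and loss of signal versus DMSO were fitted.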

[17] = BSK_3C_uPAR: BioMAP Diversity Plus: 3C Assay for Urokinase-type plasminogen activator receptor (uPAR) Biomarker Activity (AID 2282998); conditions: BioMAP 3C HUVEC, uPAR biomarker ELISA; actives raise or lower the signal
Method in brief: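 A multiplexed primary-cell system built on human umbilical vein endothelium was used, with chemical present for 24 h before reading. Cell-surface uPAR was detected by ELISA; signal change in either direction counted against DMSO.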

[18] = molecular target: Nuclear receptor subfamily 4 group A member 2 (Homo sapiens) (UniProt P43354); assay: ATG_NURR1_TRANS: Attagene TRANS-FACTORIAL HepG2 Assay for human Nuclear Receptor Related Protein 1 (NURR1) (AID 2282985; active = hit-call score of the fitted dose curve at least 0.9, where 1 is the maximum); conditions: HepG2 Attagene TRANS reporter, mRNA readout
Method in brief: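 HepG2 cells transiently transfected with GAL4-UAS reporter units and chimeric NR-Gal4 constructs; chemical exposure 24 h. Reporter mRNA quantified by RT-PCR, fluorescent labelling and capillary electrophoresis; gain of signal fitted relative to DMSO baseline.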

[19] = molecular target: Hepatocyte nuclear factor 4-alpha (Homo sapiens) (UniProt P41235); assay: ATG_HNF4a_TRANS: Attagene TRANS-FACTORIAL HepG2 Assay for human Hepatocyte Nuclear Factor 4 alpha (HNF4a) (AID 2282982; active = hit-call score of the fitted dose curve at least 0.9, where 1 is the maximum); conditions: HepG2 HNF4a transactivation reporter, mRNA readout
Method in brief: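 HepG2 cells transiently transfected with multiplexed GAL4-UAS reporter units responsive to chimeric NR-GAL4 proteins; compound exposure 24 h. Reporter mRNA quantified by RT-PCR, 6-FAM labelling, HpaI digestion and capillary electrophoresis; gain of signal versus DMSO baseline.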

Measured: AC50

Estrogen-related receptor gamma (Homo sapiens), sequence (P62508 whole entry, looked up, the tested form may be a part): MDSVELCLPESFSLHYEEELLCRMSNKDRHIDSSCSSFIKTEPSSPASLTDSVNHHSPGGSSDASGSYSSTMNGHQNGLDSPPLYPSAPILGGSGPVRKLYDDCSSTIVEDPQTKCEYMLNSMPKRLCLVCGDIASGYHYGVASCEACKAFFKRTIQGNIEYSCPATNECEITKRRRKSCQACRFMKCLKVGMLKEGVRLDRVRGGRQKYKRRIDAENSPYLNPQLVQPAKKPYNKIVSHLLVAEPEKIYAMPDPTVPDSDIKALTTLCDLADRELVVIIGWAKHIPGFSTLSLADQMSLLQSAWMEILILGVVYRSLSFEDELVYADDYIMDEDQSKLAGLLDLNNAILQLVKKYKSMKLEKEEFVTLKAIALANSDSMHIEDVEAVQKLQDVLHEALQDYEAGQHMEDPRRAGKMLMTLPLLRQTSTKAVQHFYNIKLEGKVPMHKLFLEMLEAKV
Nuclear respiratory factor 1 (Homo sapiens), sequence (Q16656 whole entry, looked up): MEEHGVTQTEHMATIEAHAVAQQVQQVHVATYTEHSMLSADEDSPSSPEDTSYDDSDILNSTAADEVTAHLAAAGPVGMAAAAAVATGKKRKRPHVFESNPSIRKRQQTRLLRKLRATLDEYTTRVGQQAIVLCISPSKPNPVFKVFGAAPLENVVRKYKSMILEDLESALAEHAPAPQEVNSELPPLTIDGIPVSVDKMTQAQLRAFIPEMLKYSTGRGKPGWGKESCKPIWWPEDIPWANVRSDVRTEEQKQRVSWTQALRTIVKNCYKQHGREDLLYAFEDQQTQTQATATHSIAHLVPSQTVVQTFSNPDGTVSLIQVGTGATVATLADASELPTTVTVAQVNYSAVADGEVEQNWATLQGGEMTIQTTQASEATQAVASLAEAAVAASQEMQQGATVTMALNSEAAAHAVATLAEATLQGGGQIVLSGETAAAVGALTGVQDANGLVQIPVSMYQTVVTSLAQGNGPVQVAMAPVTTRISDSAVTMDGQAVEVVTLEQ
Bile acid receptor (Homo sapiens), sequence (Q96RI1 whole entry, looked up, the tested form may be a part): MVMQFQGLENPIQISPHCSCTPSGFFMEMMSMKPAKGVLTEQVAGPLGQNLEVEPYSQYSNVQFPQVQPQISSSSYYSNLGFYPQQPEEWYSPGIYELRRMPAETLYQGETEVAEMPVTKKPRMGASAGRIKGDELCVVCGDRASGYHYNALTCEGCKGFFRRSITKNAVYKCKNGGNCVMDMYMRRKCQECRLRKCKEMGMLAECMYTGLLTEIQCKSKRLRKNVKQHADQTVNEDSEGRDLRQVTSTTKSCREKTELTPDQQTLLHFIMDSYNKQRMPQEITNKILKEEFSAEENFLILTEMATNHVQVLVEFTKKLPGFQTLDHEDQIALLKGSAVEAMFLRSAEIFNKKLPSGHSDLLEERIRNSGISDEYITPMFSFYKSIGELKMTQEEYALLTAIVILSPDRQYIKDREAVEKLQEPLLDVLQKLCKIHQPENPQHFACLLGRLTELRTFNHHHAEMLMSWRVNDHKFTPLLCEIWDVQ
Nuclear receptor subfamily 4 group A member 2 (Homo sapiens), sequence (P43354 whole entry, looked up, the tested form may be a part): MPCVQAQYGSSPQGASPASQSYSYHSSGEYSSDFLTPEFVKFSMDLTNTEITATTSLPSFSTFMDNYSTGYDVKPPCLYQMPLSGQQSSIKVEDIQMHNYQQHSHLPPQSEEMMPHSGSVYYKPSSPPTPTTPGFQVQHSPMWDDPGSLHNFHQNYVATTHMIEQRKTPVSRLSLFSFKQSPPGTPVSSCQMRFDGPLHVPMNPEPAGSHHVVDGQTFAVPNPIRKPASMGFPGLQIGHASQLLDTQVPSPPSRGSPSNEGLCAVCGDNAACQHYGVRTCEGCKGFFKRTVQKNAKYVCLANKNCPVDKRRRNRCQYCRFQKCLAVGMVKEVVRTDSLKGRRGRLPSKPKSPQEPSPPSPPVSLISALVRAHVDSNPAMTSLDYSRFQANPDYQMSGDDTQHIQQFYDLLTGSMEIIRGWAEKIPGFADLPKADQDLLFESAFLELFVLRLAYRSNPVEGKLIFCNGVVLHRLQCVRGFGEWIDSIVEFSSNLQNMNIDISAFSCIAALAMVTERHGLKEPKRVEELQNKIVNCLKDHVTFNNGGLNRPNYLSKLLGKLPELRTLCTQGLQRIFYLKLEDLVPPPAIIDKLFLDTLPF
Glucocorticoid receptor (Homo sapiens), sequence (P04150 whole entry, looked up): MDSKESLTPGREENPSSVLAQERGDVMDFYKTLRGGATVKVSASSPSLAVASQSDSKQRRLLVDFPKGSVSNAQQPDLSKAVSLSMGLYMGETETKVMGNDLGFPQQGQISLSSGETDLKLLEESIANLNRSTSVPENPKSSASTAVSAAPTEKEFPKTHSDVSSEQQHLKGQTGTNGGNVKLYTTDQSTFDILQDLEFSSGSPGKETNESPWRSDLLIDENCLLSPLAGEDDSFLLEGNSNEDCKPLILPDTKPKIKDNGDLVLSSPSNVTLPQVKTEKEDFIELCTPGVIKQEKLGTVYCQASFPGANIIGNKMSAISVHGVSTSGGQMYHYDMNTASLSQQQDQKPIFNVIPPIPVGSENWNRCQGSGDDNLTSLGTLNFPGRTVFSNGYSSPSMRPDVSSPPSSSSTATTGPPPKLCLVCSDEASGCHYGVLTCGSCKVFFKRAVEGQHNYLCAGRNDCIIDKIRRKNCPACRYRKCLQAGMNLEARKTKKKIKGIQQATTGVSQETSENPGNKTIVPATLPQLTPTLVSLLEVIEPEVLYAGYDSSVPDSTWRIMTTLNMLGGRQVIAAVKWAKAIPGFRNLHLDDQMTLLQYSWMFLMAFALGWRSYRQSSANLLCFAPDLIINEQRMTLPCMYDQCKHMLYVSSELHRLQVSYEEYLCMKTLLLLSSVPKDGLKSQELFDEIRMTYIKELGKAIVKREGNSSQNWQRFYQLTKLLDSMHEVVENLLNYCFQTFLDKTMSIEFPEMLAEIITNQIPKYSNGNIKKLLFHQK
Transcriptional activator Myb (Homo sapiens), sequence (P10242 whole entry, looked up): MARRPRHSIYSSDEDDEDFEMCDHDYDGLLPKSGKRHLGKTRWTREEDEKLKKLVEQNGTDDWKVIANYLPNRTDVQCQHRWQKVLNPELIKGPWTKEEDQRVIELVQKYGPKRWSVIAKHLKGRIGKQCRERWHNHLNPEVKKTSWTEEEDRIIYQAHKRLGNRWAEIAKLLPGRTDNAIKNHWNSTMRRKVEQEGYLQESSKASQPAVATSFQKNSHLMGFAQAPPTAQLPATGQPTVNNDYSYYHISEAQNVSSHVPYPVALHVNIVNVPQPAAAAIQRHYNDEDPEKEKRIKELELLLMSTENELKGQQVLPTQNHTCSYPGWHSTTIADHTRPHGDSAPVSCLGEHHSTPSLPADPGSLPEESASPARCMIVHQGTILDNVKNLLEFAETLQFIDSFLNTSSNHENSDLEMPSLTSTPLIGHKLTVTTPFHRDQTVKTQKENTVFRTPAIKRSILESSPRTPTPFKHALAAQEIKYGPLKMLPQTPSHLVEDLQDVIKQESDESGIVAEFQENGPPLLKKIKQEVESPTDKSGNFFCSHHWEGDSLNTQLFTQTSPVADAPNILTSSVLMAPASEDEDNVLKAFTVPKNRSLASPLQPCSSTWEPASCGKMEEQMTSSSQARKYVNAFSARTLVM
Cellular tumor antigen p53 (Homo sapiens), sequence (P04637 whole entry, looked up): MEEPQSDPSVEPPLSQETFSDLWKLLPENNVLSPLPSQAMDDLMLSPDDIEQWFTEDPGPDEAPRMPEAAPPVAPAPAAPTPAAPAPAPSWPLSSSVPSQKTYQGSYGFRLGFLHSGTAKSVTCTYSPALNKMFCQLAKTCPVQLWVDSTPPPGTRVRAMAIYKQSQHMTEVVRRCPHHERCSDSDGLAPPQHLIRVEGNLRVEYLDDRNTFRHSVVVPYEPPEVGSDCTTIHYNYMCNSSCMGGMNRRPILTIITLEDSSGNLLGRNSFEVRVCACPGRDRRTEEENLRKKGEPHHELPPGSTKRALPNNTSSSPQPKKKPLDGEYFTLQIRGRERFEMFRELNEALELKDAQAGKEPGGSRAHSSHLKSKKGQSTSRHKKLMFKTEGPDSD
Oxysterols receptor LXR-alpha (Homo sapiens), sequence (Q13133 whole entry, looked up, the tested form may be a part): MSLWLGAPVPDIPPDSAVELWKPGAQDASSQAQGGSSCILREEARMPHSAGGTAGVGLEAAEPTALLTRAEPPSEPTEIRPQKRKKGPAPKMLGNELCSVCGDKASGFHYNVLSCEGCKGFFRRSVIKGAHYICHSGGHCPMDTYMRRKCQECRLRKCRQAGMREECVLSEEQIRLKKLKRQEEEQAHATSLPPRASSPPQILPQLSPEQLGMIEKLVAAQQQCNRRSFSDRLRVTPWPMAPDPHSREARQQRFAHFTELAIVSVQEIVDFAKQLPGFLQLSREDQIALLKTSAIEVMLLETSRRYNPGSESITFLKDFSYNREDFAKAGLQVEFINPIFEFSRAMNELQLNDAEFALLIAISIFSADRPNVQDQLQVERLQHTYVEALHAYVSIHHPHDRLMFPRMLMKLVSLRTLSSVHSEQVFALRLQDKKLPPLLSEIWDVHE
Myc proto-oncogene protein (Homo sapiens), sequence (P01106 whole entry, looked up): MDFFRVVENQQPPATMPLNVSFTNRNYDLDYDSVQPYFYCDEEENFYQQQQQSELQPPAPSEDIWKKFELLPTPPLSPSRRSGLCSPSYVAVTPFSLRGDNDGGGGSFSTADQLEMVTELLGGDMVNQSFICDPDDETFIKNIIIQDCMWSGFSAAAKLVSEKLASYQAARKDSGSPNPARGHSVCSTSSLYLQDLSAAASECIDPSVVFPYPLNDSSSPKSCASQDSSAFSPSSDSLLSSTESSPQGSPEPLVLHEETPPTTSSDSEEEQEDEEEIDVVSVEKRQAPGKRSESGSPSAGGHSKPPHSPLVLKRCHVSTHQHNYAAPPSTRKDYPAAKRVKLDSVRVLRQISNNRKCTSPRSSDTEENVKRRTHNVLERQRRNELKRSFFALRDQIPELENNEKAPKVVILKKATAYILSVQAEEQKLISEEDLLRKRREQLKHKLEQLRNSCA

O=C(O)C(F)(F)OC(F)(F)C(F)(F)OC(F)(F)F
not listed: [18] | [19]
inactive: all other assays above

CC(Cc1ccc(OCC(=O)O)cc1)NCC(O)c1csc(C(F)(F)F)n1 (stereo not drawn)
not listed: [3] | [4] | [5] | [6] | [7] | [12] | [19]
inactive: all other assays above

CCNc1nc(Cl)nc(NC(C)(C)C)n1
not listed: [2] | [5] | [15] | [18] | [19]
inactive: all other assays above

O=S1(=O)OCC2C(CO1)C1(Cl)C(Cl)=C(Cl)C2(Cl)C1(Cl)Cl (stereo not drawn)
active: [10] 178 µM | [11] 172 µM | [12] 8.15 µM | [13] 44.5 µM | [14] 170 µM | [15] 18.3 µM | [17] 20 µM
not listed: [1] | [2] | [18] | [19]
inactive: all other assays above

CCOC(=O)c1ccccc1N
not listed: [1] | [2] | [12] | [15] | [16] | [17] | [18] | [19]
inactive: all other assays above

O=P1(N(CCCl)CCCl)NCCCO1 (stereo not drawn)
not listed: [2] | [4] | [5] | [18] | [19]
inactive: all other assays above

O=c1[nH]c2ccccc2c(=O)o1
not listed: [2] | [4] | [7] | [16] | [17] | [19]
inactive: all other assays above

COC(N)=O
not listed: [2] | [4] | [7] | [15] | [16] | [17] | [18]
inactive: all other assays above

COP(=O)(CCC(=O)NCO)OC
not listed: [1] | [7] | [15] | [19]
inactive: all other assays above

O=C(O)CF
inactive: [1] | [6] | [7] | [18] | [8] | [9] | [10] | [11] | [13] | [14]
